Data published in the supplement of paper PMC9334596.
Where “and” joins values, the source holds several entries; their conditions need not be identical. Equal entries are not always repeated. In all, about 5,300 compounds were measured (“PER2::LUC luminescence relative to vehicle control”: median about 0.96, highest 2% from about 1.3 on). What follows is part of a selection rich in the highest values, with near analogues and random picks from the rest.

System: mPer2Luc MEF
Test: PER2::LUC luminescence relative to vehicle control (fold of vehicle); higher = higher PER2::LUC reporter signal
Settings: 10 µM
In short: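 The reported values are PER2::LUC luminescence as fold of vehicle control in mouse embryonic fibroblasts carrying the mPer2Luc reporter. Cells were seeded at ~3000 per well in 384-well plates in DMEM with 10% FBS at 37 °C and 5% CO2, and compounds were added at 10 μM 48 h later. ONE-Glo luminescence was read 24 h and 30 h after treatment.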

| SMILES | PER2::LUC luminescence (time after treatment 24 h) | PER2::LUC luminescence (time after treatment 30 h) |
| --- | --- | --- |
| O=C(CCc1ccccc1)N1CCC(O)(Cn2cnc3cc(Cl)ccc3c2=O)CC1 | 0.949 | 0.916 |
| O=C1c2ccccc2C(=O)C1c1ccccc1 | 1.05 and 0.913 | 1 and 0.991 |
| O=C(Oc1ccccc1C(=O)O)c1ccccc1O | 1.15 and 0.613 | 1.16 and 0.995 |
| OCCOCCN1CCN(C(c2ccccc2)c2ccccc2)CC1 | 0.939 | 0.9 |
| OCC1OC(n2cnc3c(NC4CCCC4)nc(Cl)nc32)C(O)C1O (stereo not drawn) | 0.932 | 0.97 |
| COc1cccc(-c2ccc(NC(=O)C3=C(C(=O)O)CCC3)c(F)c2)c1 | 1.43 | 1.75 |
| O=c1cc(-c2cc(O)c(O)c(O)c2)oc2cc(O)cc(O)c12 | 0.957 | 0.941 |
| CC(=Cc1ccc(C(=O)O)cc1)c1ccc2c(c1)C(C)(C)CCC2(C)C | 1.66 | 1.52 |
| O=C(Nc1ccc(Cl)cc1CN1C(=O)c2ccccc2C1=O)c1ccccc1O | 1.03 | 1.02 |
| CC(=O)OC[C@@]1(O)C[C@@]23CC[C@@H]4c5ccoc5CC[C@@]4(C)[C@@H]2CC[C@@H]1C3 | 1.05 | 1.06 |
| COc1ccc(CNc2nc(NCc3ccc(OC)cc3)c3ncn(C(C)C)c3n2)cc1 | 0.991 | 1.22 |
| CCOc1ccc(C(=O)c2ccc(O)c(O)c2O)cc1 | 0.963 | 1.08 |
| Nc1nc(NC2CC2)c2ncn([C@H]3C=C[C@@H](CO)C3)c2n1 | 1.23 and 1.48 | 1.32 and 1.75 |
| C=CCCCCCCCCCCCC(O)CC(O)COC(C)=O (stereo not drawn) | 0.894 | 0.95 |
| CCOc1cccc(C(=O)c2ccc(O)c(O)c2O)c1 | 1.23 | 1.37 |
| O=C(CCc1ccc(O)cc1)c1c(O)cc(O)cc1OC1OC(CO)C(O)C(O)C1O (stereo not drawn) | 1.02 | 0.948 |
| CCOC(=O)COc1ccc2c(=O)cc(-c3ccccc3)oc2c1 | 1.06 | 1.08 |
| COc1cccc(-c2cc(=O)c3cc(OC)ccc3o2)c1 | 1.22 | 1.49 |
| CC(=O)OC/C=C(C)/C=C/C=C(C)/C=C/C1=C(C)CCCC1(C)C | 0.964 | 0.832 |
| Nc1ccc(/N=N/c2ccccc2)c(N)n1 | 1.76 | 1.7 |
| COc1cc(O)c(C(=O)/C=C/c2ccc(O)c(OC)c2)c(OC)c1 | 0.871 | 0.855 |
| O=C(NCCO)c1ccc2c(c1)nc(Nc1cccc(Cl)c1)c1ccncc12 | 1.03 | 0.995 |
| C=CC(C1=CC(=O)C(OC)=CC1=O)c1ccc(O)cc1 (stereo not drawn) | 0.816 | 0.863 |

| SMILES | PER2::LUC luminescence (time after treatment 24 h) | PER2::LUC luminescence (time after treatment 30 h) |
| --- | --- | --- |
| NCC(O)COc1cccc2ccccc12 (stereo not drawn) | 0.637 | 0.588 |
| CC1(C)C2CCC1(C)C(O)C2 (stereo not drawn) | 1.1 | 0.997 |
| CC1(C)S[C@@H]2[C@H](NC(=O)[C@H](N)c3ccccc3)C(=O)N2[C@H]1C(=O)O | 1.04 and 0.885 | 0.911 and 0.808 |
| CCCNC(C)(C)COC(=O)c1ccccc1 | 0.894 | 0.968 |
| C[C@@H]1CCNC(=O)c2cc3ccc(C(=O)Nc4nc5ccccc5n4CCCN(C)C)cc3n21 | 0.548 | 0.586 |
| CC1(C)S[C@@H]2[C@H](NC(=O)Cc3ccccc3)C(=O)N2[C@H]1C(=O)O | 1.06 and 1.17 | 1.72 and 0.949 |
| COc1cccc(OC)c1C(=O)N[C@@H]1C(=O)N2[C@@H]1SC(C)(C)[C@@H]2C(=O)O | 0.867 | 0.823 |
| NCCOCCOCCNC(=O)Cc1ccc(Nc2nc(NCc3ccc(F)cc3)nc(NCC3CCCCC3)n2)cc1 | 1.09 | 1.03 |
| COc1cc(/C=C/C(=O)c2ccc(O)cc2O)ccc1O | 1.02 | 1.04 |
| CCN1CCC[C@H]1CNC(=O)c1c(O)c(Cl)cc(Cl)c1OC | 1.14 and 1.02 | 0.977 and 0.877 |
| O=C(NCC1(c2nc(-c3ccccc3)cs2)CCOCC1)c1cccc(-c2noc(C(F)(F)F)n2)c1 | 0.923 | 0.884 |
| CS(=O)(=O)c1cc(F)cc2c3c(n(Cc4ccc(Cl)cc4)c12)[C@@H](CC(=O)O)CC3 | 1.13 | 1.09 |
| COC(=O)CNC(=O)C(=O)OC | 0.922 | 0.99 |
| COc1cccc2oc(-c3ccccc3)cc(=O)c12 | 1.41 | 1.43 |
| COc1cc(OC)c2c(OC)c(-c3ccc4c(c3)OCO4)c(=O)oc2c1 | 1.02 | 1.21 |
| CO[C@H]1C[C@H](O[C@@H]2/C(C)=C/C[C@@H]3C[C@@H](C[C@]4(CC[C@H](C)[C@H](C5CCCCC5)O4)O3)OC(=O)[C@H]3C=C(C)/C(=N\O)[C@H]4OCC(=C/C=C/[C@@H]2C)[C@@]34O)O[C@@H](C)[C@@H]1O | 0.989 | 0.929 |
| CCOC(=O)C1=Cc2ccc(C(F)(F)C(F)(F)F)cc2N=C(N)C1 | 1.07 | 1.05 |
| C[C@@H](NC(=O)c1cc(C(=O)N[C@@H](Cc2ccccc2)[C@H](O)CNC2CC2)cc(N(C)S(C)(=O)=O)c1)c1ccccc1 | 1.01 | 1.09 |
| COc1ncnc(NS(=O)(=O)c2ccc(N)cc2)c1OC | 0.986 | 0.84 |
| O=C1/C(=C/c2cccs2)CC/C1=C\c1cccs1 | 1.07 | 1.01 |
| O=c1c(O)c(-c2ccccc2)oc2cc(O)ccc12 | 1.13 | 1.18 |
| CC12CCc3occc3C1CCC13CC(=O)C(CCC12)C3 (stereo not drawn) | 0.996 | 0.94 |
| O=C1CN(/N=C/C=C/c2ccc([N+](=O)[O-])o2)C(=O)N1 | 1.04 | 1.01 |

| SMILES | PER2::LUC luminescence (time after treatment 24 h) | PER2::LUC luminescence (time after treatment 30 h) |
| --- | --- | --- |
| O=C1Cc2c([nH]c3ccc(Br)cc23)-c2ccccc2N1 | 1.15 | 1.88 |
| Cc1ccc(NC(=O)Nc2cc(-c3ccccc3-c3nn[nH]n3)ccc2N(CC(C)C)CC(C)C)cc1 | 0.966 | 0.93 |
| CC/C(=C(\c1ccccc1)c1ccc(OCCN(C)C)cc1)c1ccccc1 | 0.718 and 0.679 | 0.784 and 0.742 |
| S=C(Nc1ccccc1)Nc1nccs1 | 1.46 | 1.58 |
| O=C(/C=C/c1ccc(O)c(O)c1)c1ccc(O)cc1O | 1.04 | 1.13 |
| COc1cc(-c2ccc(=O)[nH]n2)ccc1OC(F)F | 0.97 | 0.924 |
| COc1cc2c(cc1OC)[C@H]1[C@@H](C)c3ccc(OC)c(OC)c3CN1CC2 | 0.954 | 0.973 |
| CCC(C(=S)O[C@]12CCC[C@H](CC1)N2C)c1ccccc1 (stereo partly drawn) | 0.715 | 0.77 |
| CC1=C(/C=C/C(C)=C/C=C/C(C)=C\C(=O)O)C(C)(C)CCC1 | 1.75 and 1.62 and 1.8 | 1.89 and 1.79 and 1.52 |
| Nc1ccc(-c2nc3ccc(-c4nc5ccc(N)cc5[nH]4)cc3[nH]2)cc1 | 0.876 | 0.866 |
| NCC(O)CC(=O)O (stereo not drawn) | 1.23 and 1.06 | 1.56 and 0.991 |
| COc1cc(OC)c2c(=O)cc(-c3ccccc3)oc2c1 | 1.01 | 1.12 |
| COc1ccc2c(=O)c(-c3ccc(O)cc3)coc2c1 | 1.39 | 1.62 |
| FC(F)(F)c1ccc(CNc2ccc(Cc3c[nH]c4ncc(Cl)cc34)cn2)cc1 | 0.83 | 0.83 |
| COc1ccccc1N1CCN(CCN2C(=O)N=C3C(=Nc4ccccc43)C2=O)CC1 | 0.831 | 0.823 |
| O=C1NC(=O)/C(=C\c2ccc3nccnc3c2)S1 | 1.2 | 1.23 |
| CC1=C(/C=C/C(C)=C/C=C/C(C)=C/CO)C(C)(C)CCC1 | 1.35 and 1.26 and 1.07 | 1.26 and 1.06 and 1.11 |
| CC(C)c1cc2c(cc1S(=O)(=O)O)[C@@]1(C)CCC[C@@](C)(C(=O)O)[C@@H]1CC2 | 1.03 | 1 |
| COc1ccc2ccc(=O)oc2c1 | 1 | 1.01 |
| CC(C(=O)O)c1ccc(N2Cc3ccccc3C2=O)cc1 (stereo not drawn) | 1.02 | 1.34 |
| C#CCN(C)Cc1ccccc1 | 0.93 and 0.871 | 0.955 and 0.95 |
| C[C@@H](O)[C@H](NC(=O)c1ccc(C#Cc2ccc(CN3CCOCC3)cc2)cc1)C(=O)NO | 1.32 | 1.62 |
| c1cc(NC2CCNCC2)nc(-c2cnc3ccccn23)c1 | 0.506 | 0.487 |

| SMILES | PER2::LUC luminescence (time after treatment 24 h) | PER2::LUC luminescence (time after treatment 30 h) |
| --- | --- | --- |
| O=c1c(O)c(-c2ccc(O)cc2)oc2cc(O)cc(O)c12 | 1.01 | 0.989 |
| CC(=O)Nc1ccccc1 | 0.881 | 1.21 |
| Nc1ccc(CCNc2ncnc3c2ncn3C2OC(CO)C(O)C2O)cc1 (stereo not drawn) | 0.951 | 0.857 |
| C[C@H](CCC(=O)NCC(=O)NCCS(=O)(=O)O)[C@H]1CC[C@H]2[C@@H]3[C@H](O)C[C@@H]4C[C@H](O)CC[C@]4(C)[C@H]3C[C@H](O)[C@]12C | 0.886 | 0.904 |
| CC(C)CCC[C@@H](C)[C@H]1CC[C@H]2[C@@H]3CC=C4CC(=O)CC[C@]4(C)[C@H]3CC[C@]12C | 1.42 | 1.09 |
| CC(=O)N[C@H]1[C@H]([C@H](O)[C@H](O)CO)O[C@@](Oc2c[nH]c3ccc(Br)c(Cl)c23)(C(=O)O)C[C@@H]1O | 1 | 0.967 |
| COc1ccc(C(=O)c2ccccc2)c(O)c1 | 1.22 | 1.21 |
| CC(C)CCNC(=O)c1ccc2c(c1)nc(Nc1n[nH]c3ccc(-c4ccccc4OC(F)(F)F)cc13)n2C1CCC(O)CC1 (stereo not drawn) | 0.526 | 0.553 |
| O=C(Nc1ccc(S(=O)(=O)Nc2ccccc2Cl)c(Cl)c1)c1ccccn1 | 0.992 | 1.06 |
| C[C@@H](O)[C@H]1C(=O)N2C(C(=O)O)=C(SC3CN(C4=NCCS4)C3)[C@H](C)[C@H]12 | 1.03 | 1.01 |
| OC[C@H]1O[C@H](O[C@H]2C(O)[C@@H](O)[C@@H](OC[C@H]3O[C@@H]4O[C@H]5[C@H](O)[C@@H](O)[C@@H](O[C@H]6[C@H](O)[C@@H](O)[C@@H](O[C@H]7[C@H](O)[C@@H](O)[C@@H](O[C@H]8[C@H](O)[C@@H](O)[C@@H](O[C@H]9[C@H](O)[C@@H](O)[C@@H](O[C@H]%10[C@H](O)[C@@H](O)[C@@H](O[C@H]3[C@H](O)[C@H]4O)O[C@@H]%10CO)O[C@@H]9CO)O[C@@H]8CO)O[C@@H]7CO)O[C@@H]6CO)O[C@@H]5CO)O[C@@H]2CO)[C@H](O)[C@@H](O)[C@@H]1O (stereo partly drawn) | 1.08 | 1.06 |
| O=c1c(O)c(-c2ccc(O)cc2O)oc2cc(O)cc(O)c12 | 0.955 | 0.963 |
| O=C(O)c1c[nH]c(=O)cn1 | 1.08 | 0.999 |
| CCCCCCCC/C=C/CCCCCCCCOP(=O)([O-])OCC[N+](C)(C)C | 1.02 | 0.935 |
| Cc1cc(NC(=O)Nc2ccc3c(ccn3C)c2)sn1 | 1.59 | 1.52 |
| CCC[C@@H]1C[C@@H](C(=O)N[C@@H]([C@H]2O[C@H](SC)[C@H](O)[C@@H](O)[C@H]2O)[C@@H](C)O)N(C)C1 | 0.932 and 0.965 | 0.909 and 0.803 |
| CC1=C(/C=C/C(C)=C/C=C/C(C)=C/C(=O)Nc2ccc(O)cc2)C(C)(C)CCC1 | 0.452 and 1.09 | 0.603 and 1.06 |
| O=c1c(-c2ccc(O)cc2)coc2cc(O)cc(O)c12 | 1.07 | 1.06 |
| C[C@H]1CCN(C(=O)CC#N)C[C@H]1N(C)c1ncnc2[nH]ccc12 | 1 | 1.02 |
| Nc1ncnc2c1ncn2[C@@H]1O[C@H](COP(=O)(O)O)[C@@H](O)[C@H]1O | 1.22 and 1.13 | 1.14 and 1.05 |
